In the library only some 6.7% were active in any assay of this set; here they are far more common.
C diff HTS – C. difficile growth inhibitors, primary screen, HTS. Clostridium difficile clinical isolate growth, OD600, 24 h; stronger effect = lower value. AID 1259249, 2017. growth activity, negative = inhibition, % at 16 µg/mL (by protocol). 86,000 tested, 0.25% active;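 active = mean growth activity at or below -80% and every replicate also at or below -80%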;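 also: 0% = DMSO wells and -100% = levofloxacin 16 µg/mL wells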
Pf Dd2 growth – P. falciparum Dd2 growth inhibitors, primary screen, SYBR Green fluorescence, single dose replicates | 72 h; stronger effect = lower value | activity change, % at 10 µM | 94,000 tested, 2.3% active | AID 1159554, 2015; in the data active = activity change below about -80%
Tcruzi prolif – T. cruzi intracellular proliferation inhibitors, primary screen, cell-based, beta-gal Tulahuen parasites, NIH3T3 host, luminescence; T. cruzi beta-gal in NIH3T3, GalScreen luminescence, 90 h; inhibition, % at 8.34 µM; 77,000 tested, 5.9% active; AID 624255, 2012;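 active = mean inhibition above about 93%, with at least 55% of replicates each passing it, limit read from the data, passing the limit was not always enough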
Starred values were filed as active, the others as inactive; ? = inconclusive; / = no result shown; ! = a repeat was not active.

SMILES | C diff HTS | Pf Dd2 growth | Tcruzi prolif
CC(=O)N(C)C[C@@H]1Oc2cc(C3=CCCCC3)ccc2S(=O)(=O)N([C@@H](C)CO)C[C@H]1C | / | -6 | 20
COc1ccccc1-c1ccc(C2[C@@H]3CN(Cc4nccs4)C[C@H]2N3)cc1 (some centres undefined) | 15 | -53 | /
C[C@@H]1CN([C@H](C)CO)C(=O)c2cc(NS(=O)(=O)c3cccs3)ccc2O[C@@H](C)CCCCO[C@H]1CN(C)Cc1ccncc1 | 3 | -9 | 36
COc1ccc2c3c([nH]c2c1)[C@@H](CO)N(Cc1ccccc1F)CC31CN(C)C1 | -2 | -7 | /
COCC(=O)N1CCC2(CC1)CN(Cc1ccccc1Cl)[C@H](CO)c1[nH]c3cc(OC)ccc3c12 | -3 | -83* | /
CO[C@H]1CN(C)C(=O)c2cc(NC(=O)c3ccc(Oc4ccccc4)cc3)ccc2OC[C@@H](C)NC[C@@H]1C | -6 | -90* | -35
COc1ccc2c3c([nH]c2c1)[C@@H](CO)N(C(C)=O)CC31CCN(Cc2cc(-c3ccccc3)on2)CC1 | -3 | -67 | /
COc1ccc(S(=O)(=O)N(C)C[C@H]2OCCCC[C@@H](C)Oc3ccc(NC(=O)Nc4ccc(F)cc4)cc3C(=O)N([C@@H](C)CO)C[C@@H]2C)cc1 | 1 | -66 | ?
C[C@@H]1CN([C@H](C)CO)C(=O)c2cc(NC(=O)Nc3cccc4ccccc34)ccc2O[C@@H](C)CCCCO[C@@H]1CN(C)S(=O)(=O)c1ccc(Cl)cc1 | 8 | -85* | 37
COc1ccc(S(=O)(=O)N(C)C[C@@H]2OCCCC[C@@H](C)Oc3ccc(NC(=O)c4ccccc4)cc3C(=O)N([C@H](C)CO)C[C@H]2C)cc1 | 15 | -85* | 87
C[C@@H]1CCCCO[C@@H](CN(C)C(=O)Nc2ccc(C(F)(F)F)cc2)[C@@H](C)CN([C@@H](C)CO)C(=O)c2cc(NC(=O)C3CCCCC3)ccc2O1 | -2 | -92* | /
C[C@H]1CN([C@@H](C)CO)C(=O)c2cccc(N(C)C)c2O[C@@H]1CN(C)Cc1ccc(-c2ccccc2)cc1 | -1 | -60 | -23
C[C@H]1CN([C@@H](C)CO)C(=O)Cc2cc(NC(=O)Nc3ccc(F)cc3)ccc2O[C@@H]1CN(C)Cc1ccc(C(=O)Nc2ccccc2N)cc1 | 2 | -86* | /
CN(C)CC(=O)N[C@@H]1C=C[C@H](CC(=O)NCCN2CCCCC2)O[C@@H]1CO | / | 20 | 3
Cc1ccc(S(=O)(=O)N(C)C[C@H]2OCCCC[C@H](C)Oc3ccc(NS(=O)(=O)c4cccs4)cc3C(=O)N([C@@H](C)CO)C[C@@H]2C)cc1 | / | -50 | 86
O=C(Cc1ccccc1)N1CC(=O)N2[C@H](CO)[C@@H](c3ccc(C4=CCCC4)cc3)[C@@H]2C1 | -3 | -48 | /
COc1ccc(NC(=O)Nc2cccc3c2O[C@H](CN(C)CC2CCCCC2)[C@@H](C)CN([C@H](C)CO)C3=O)cc1 | 4 | -3 | 55
C[C@H]1CN([C@@H](C)CO)C(=O)c2cccc(NC(=O)CCCCCC(=O)Nc3ccccc3N)c2O[C@H]1CN(C)Cc1ccc(C(F)(F)F)cc1 | 7 | -85* | /
C[C@@H]1CN([C@H](C)CO)S(=O)(=O)c2ccc(C#CC3CC3)cc2O[C@@H]1CN(C)Cc1ccccc1F | 15 | -24 | 75
CO[C@@H]1CN(C)C(=O)c2ccc(NC(=O)C3CCC3)cc2OC[C@@H](C)N(CC2CCCCC2)C[C@@H]1C | / | -65 | 79
Cc1noc(C)c1NC(=O)N[C@@H]1CC[C@H](CC(=O)NCCCN(C)C)O[C@H]1CO | / | 4 | 87
C[C@H](CO)N1C[C@H](C)[C@H](CN(C)Cc2ccc(C(F)(F)F)cc2)Oc2ccc(NC(=O)c3ccncc3)cc2CC1=O | 3 | 6 | 66
C[C@@H]1CN([C@@H](C)CO)C(=O)c2cccc(N(C)C)c2O[C@H]1CN(C)Cc1ccc(C(=O)Nc2ccccc2N)cc1 | 2 | -74 | 90
O=C(C[C@H]1CC[C@H]2[C@@H](COC[C@@H](O)CN2C(=O)Nc2ccc(Cl)c(Cl)c2)O1)NC1CCC1 | -99*! | / | -98
COc1ccc(S(=O)(=O)N(C)C[C@@H]2OCCCC[C@H](C)Oc3ccc(NS(=O)(=O)c4ccc(Cl)cc4)cc3C(=O)N([C@H](C)CO)C[C@H]2C)cc1 | -6 | -79 | /
SMILES | C diff HTS | Pf Dd2 growth | Tcruzi prolif
CO[C@@H]1CN(C)C(=O)c2ccc(NC(=O)c3nc4ccccc4s3)cc2OC[C@@H](C)N(Cc2ccncc2)C[C@H]1C | / | -97* | /
CC(=O)N(C)C[C@@H]1Oc2cc(-c3ccc(C)cc3)ccc2S(=O)(=O)N([C@@H](C)CO)C[C@H]1C | -13 | -13 | -2
COc1cccc(-c2ccc3c(c2)[C@H]2[C@H](CCN2Cc2ccccc2OC)[C@H](CO)N3)c1 | -91* | -76 | 5
C[C@@H]1CN([C@H](C)CO)C(=O)c2cc(N(C)C)ccc2O[C@@H](C)CCCCO[C@H]1CN(C)C(=O)Nc1cccc2ccccc12 | -3 | / | -50
COc1ccc(NC(=O)Nc2ccc3c(c2)C(=O)N([C@@H](C)CO)C[C@@H](C)[C@@H](CN(C)Cc2ccccc2)OCCCC[C@@H](C)O3)cc1 | -3 | -63 | 92
C[C@@H]1CCCCO[C@H](CN(C)C(=O)Nc2ccc(C(F)(F)F)cc2)[C@@H](C)CN([C@@H](C)CO)C(=O)c2cc(NC(=O)c3ccncc3)ccc2O1 | 3 | -63 | 72
CC(C)NC(=O)Nc1ccc2c(c1)C(=O)N([C@@H](C)CO)C[C@@H](C)[C@@H](CN(C)S(=O)(=O)c1cccs1)OCCCC[C@H](C)O2 | 1 | / | /
O=C(C1CCCCC1)N1CC2(C1)[C@H](c1ccccc1)[C@H](CO)N2Cc1nccs1 | -4 | -39 | /
C[C@@H]1CN([C@@H](C)CO)C(=O)c2cc(NC(=O)c3ccccc3)ccc2O[C@@H](C)CCCCO[C@@H]1CN(C)S(=O)(=O)c1ccc(Cl)cc1 | 14 | -86* | 82
CCCC(=O)N1CCC2(CC1)CN(Cc1cccnc1)[C@@H](CO)c1[nH]c3cc(OC)ccc3c12 | 45 | -90* | /
C[C@@H]1CCCCO[C@@H](CN(C)C(=O)C2CCCCC2)[C@@H](C)CN([C@@H](C)CO)C(=O)c2cc(NS(=O)(=O)c3ccc(Cl)cc3)ccc2O1 | -2 | -21 | 93
COc1ccc(S(=O)(=O)N(C)C[C@@H]2Oc3c(NC(=O)Nc4cccc5ccccc45)cccc3C(=O)N([C@H](C)CO)C[C@H]2C)cc1 | 4 | -31 | 58
C[C@@H]1CN([C@@H](C)CO)C(=O)c2ccccc2-c2ccccc2CO[C@@H]1CN(C)S(=O)(=O)c1ccc(F)cc1 | / | 19 | 16
C[C@@H]1CCCCO[C@H](CN(C)C(=O)Nc2cccc3ccccc23)[C@H](C)CN([C@@H](C)CO)C(=O)c2cc(NC(=O)Nc3ccccc3)ccc2O1 | 4 | -50 | 96

Assay outcomes as filed in PubChem.
